# Laboratory results from PubChem BioAssay.
# Calls of active or inactive are those of the source.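 How the source made its calls, unless noted: active means fluorescence slope after compound addition differing from the mean of all screened samples at 99.7% confidence, in either direction; inactive means the rest.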
# Experiments:
# [1] = inhibitors of TNFa-induced NFkB p65 translocation, primary screen, imaging, HUVEC, MLSMR starter and 10KST1 sets (AID 438;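 active means inhibition above 20% together with a positive visual image hit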;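 further: compound added about 3h40 before a 20 min TNFalpha stimulation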;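 on inhibition: signal is the nuclear over cytoplasmic p65 intensity ratio per well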); details: HUVEC TNFa-induced p65 nuclear translocation; cell count: measured here: nuclei count (cytotoxicity indicator), at 2.08 µM; inhibition: at 2 µM, stronger effect = higher value, 0% TNFa-plus-vehicle, 100% no-TNFa wells
# [2] = inhibitors of mutant huntingtin aggregation, primary screen, imaging, exon1htt(103Q)mCFP cells, high-content imaging (AID 483;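 active means visual image review flags a hit and inhibition of aggregation exceeds 20%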;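 further: compound exposure lasted 3 days before fixation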;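 on nuclei count: percent of the per-plate median nuclei count of sample wells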); details: exon1htt(103Q)mCFP cell line, aggregate imaging, at 2 µM; inhibition of aggregation: stronger effect = higher value; nuclei count: measured here: cell count, toxicity
# [3] = inhibitors of E-selectin induction by TNFa, primary screen, imaging, HUVEC, immunofluorescence, MLSMR starter and 10KST1 sets (AID 487;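 active means visually confirmed hit in the image check and inhibition above 20%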;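 on inhibition: signal is fraction of cell area covered by stained E-selectin grains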;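 on nuclei count: 100% = median nuclei count of all wells on the same plate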); details: HUVEC TNFalpha-induced E-selectin immunofluorescence imaging, at 2 µM; inhibition: stronger effect = higher value; nuclei count: measured here: cell number, toxicity
# [4] = target: Voltage-gated potassium channel subunit beta-2 (Rattus norvegicus) (UniProt P62483); assay: KvBeta enzyme negative modulators, primary screen, biochemical, NADPH fluorescence (AID 622;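 active means fluorescence slope higher than the sample average by over 3 SD, cut at about -0.22 in these data, passing the limit was not always enough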;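 further: slope of raw intensity against log time taken from 70 to 1610 s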); details: recombinant KvBeta, 4-cyanobenzaldehyde reduction, at 10 µM, stronger effect = higher value
# Chain of Voltage-gated potassium channel subunit beta-2 (Rattus norvegicus) (P62483 whole entry, looked up): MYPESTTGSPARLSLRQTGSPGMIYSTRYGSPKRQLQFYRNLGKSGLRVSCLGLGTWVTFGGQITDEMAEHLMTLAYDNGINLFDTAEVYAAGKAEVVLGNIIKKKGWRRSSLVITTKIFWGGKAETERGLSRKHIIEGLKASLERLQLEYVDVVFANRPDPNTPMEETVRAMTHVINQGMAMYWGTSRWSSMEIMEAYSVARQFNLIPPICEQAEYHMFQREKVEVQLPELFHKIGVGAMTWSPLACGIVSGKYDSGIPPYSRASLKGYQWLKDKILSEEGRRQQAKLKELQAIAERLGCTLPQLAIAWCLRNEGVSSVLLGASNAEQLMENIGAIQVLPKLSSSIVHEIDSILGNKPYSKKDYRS
# [5] = target: Voltage-gated potassium channel subunit beta-2 (Rattus norvegicus) (UniProt P62483); assay: KvBeta positive modulators, primary screen, biochemical, NADPH fluorescence (AID 623;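 active means NADPH fluorescence slope more negative than the mean of all samples by about 3 SD, 99.7% confidence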;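 further: fluorescence intensity change per second fitted from 20 to 320 s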); details: Recombinant KvBeta, NADPH fluorescence decrease slope, 10 min; at 10 µM; stronger effect = lower value
# [6] = target: Alpha-2C adrenergic receptor (Homo sapiens) (UniProt P18825); assay: modulators of alpha2C/GIRK thallium flux, primary screen, cell-based, HEK293 alpha2C/GIRK1/2 (AID 624); details: thallium flux BTC fluorescence, at 10 µM, actives lie on both sides;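 further: slope of fluorescence ratio to pre-addition baseline per second over 15 to 24 s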
# Chain of Alpha-2C adrenergic receptor (Homo sapiens) (P18825 whole entry, looked up): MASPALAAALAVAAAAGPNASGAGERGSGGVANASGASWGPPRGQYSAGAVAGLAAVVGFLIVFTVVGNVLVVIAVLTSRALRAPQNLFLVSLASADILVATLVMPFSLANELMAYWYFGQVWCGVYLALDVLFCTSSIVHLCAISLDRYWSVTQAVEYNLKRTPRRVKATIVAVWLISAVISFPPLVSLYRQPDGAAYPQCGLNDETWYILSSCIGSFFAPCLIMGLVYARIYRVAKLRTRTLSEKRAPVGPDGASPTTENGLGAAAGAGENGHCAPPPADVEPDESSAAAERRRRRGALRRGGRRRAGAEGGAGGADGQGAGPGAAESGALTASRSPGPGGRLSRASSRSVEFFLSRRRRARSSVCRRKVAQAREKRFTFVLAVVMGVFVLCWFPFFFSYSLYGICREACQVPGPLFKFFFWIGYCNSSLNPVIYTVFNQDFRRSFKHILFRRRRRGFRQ
# [7] = inhibitors of Sendai virus-induced IRF3 signaling, primary screen, TLR/RLR signaling modifier project, cell-based, Sendai virus stimulus, luciferase, 10K MLSCN set (AID 602276;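 active means inhibition at or above 50% at 10 µM; inactive means inhibition below 50%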;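 further: firefly luciferase from ISG56 promoter only with Renilla not read in this screen; 0% = Sendai virus plus DMSO and 100% = medium plus DMSO without virus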); details: HEK293 RL24 IRF3 luciferase reporter, at 10 µM, stronger effect = higher value
# [8] = inhibitors of poly I:C-induced TLR3 signaling, primary screen, cell-based, poly I:C stimulus, luciferase, 10K MLSCN set (AID 602277;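 active means inhibition of the reporter signal at or above 50%; inactive means inhibition below 50%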); details: HEK293-TLR3 RL24 IRF3 luciferase reporter, at 10 µM, stronger effect = higher value
Structure (SMILES),cell count [1],inhibition [1],inhibition of aggregation [2],nuclei count [2] [%],inhibition [3],nuclei count [3] [%],fluorescence slope [4],NADPH fluorescence slope [5],slope [6],inhibition [7],inhibition [8]
O=C(NCCN1CCCCCC1)c1ccc(N2CCCC2=O)cc1,561,-4.7% (inactive),23.6% (inactive),84.5,60.4% (inactive),24.3,-0.406 (inactive),-4.1e-05 (inactive),0.00534 (inactive),16.9% (inactive),17.9% (inactive)
CCOc1ccc(-c2nc(S(=O)(=O)c3ccccc3)c(NCc3cccnc3)o2)cc1,621,0.6% (inactive),-7.9% (inactive),105,-59% (inactive),109,-0.534 (inactive),3.2e-06 (inactive),0.00448 (inactive),0.887% (inactive),-7.62% (inactive)
O=C(CN1C(=O)COCC1=O)N1CCOCC1,377,-7% (inactive),11.7% (inactive),108,-35.1% (inactive),112,-0.422 (inactive),-0.00011 (inactive),0.00596 (inactive),9.66% (inactive),23.7% (inactive)
CC(=O)N1CCN(c2ccc(NC(=O)c3ccc(C(C)(C)C)cc3)cc2)CC1,816,7.3% (inactive),-7.5% (inactive),97.8,-186% (inactive),135,-0.494 (inactive),-4e-05 (inactive),0.00554 (inactive),-19.2% (inactive),-42.5% (inactive)
Cc1cc(NCCN2CCOCC2)n2nc(C)c(-c3ccccc3)c2n1,685,-8.9% (inactive),-34.5% (inactive),118,-43.4% (inactive),110,-0.573 (inactive),-2.5e-05 (inactive),0.00587 (inactive),4.53% (inactive),3.88% (inactive)
CCCN1C(=O)c2cc(C(=O)O)ccc2C1O (centres undefined),817,8.1% (inactive),21.4% (inactive),103,-95.2% (inactive),118,-0.514 (inactive),-2.2e-05 (inactive),0.00732 (inactive),4.49% (inactive),13.6% (inactive)
Cc1cccc(N(CC(=O)Nc2ccc(CC#N)cc2)S(C)(=O)=O)c1,487,-15.7% (inactive),-17.9% (inactive),106,-87.9% (inactive),109,-0.483 (inactive),-2.6e-05 (inactive),0.00518 (inactive),16.7% (inactive),28.7% (inactive)
COc1ccccc1-n1c(SCC(=O)Nc2ccc3c(c2)OCO3)nc2c(c1=O)SCC2,324,-4.6% (inactive),-2.1% (inactive),94.7,-54.1% (inactive),137,-0.545 (inactive),4.8e-05 (inactive),0.00487 (inactive),-5.47% (inactive),7.78% (inactive)
CC(C)c1nc(N2CCN(C(=O)c3ccco3)CC2)c2c3c(sc2n1)CCCC3,748,-9.7% (inactive),-12.3% (inactive),94.5,-7.6% (inactive),103,-0.486 (inactive),5.1e-05 (inactive),0.00628 (inactive),15.9% (inactive),-5.95% (inactive)
